How the values were obtained:
Experiment in all cases: thermal shift delta Tm vs DMSO control; higher = stronger stabilization (binding)
Conditions in all cases: 12.5 µM; protein concentration 2 µM
LOC_OS01G57100-cb003 = test system: LOC_OS01G57100-cb003
Method in brief: (§1)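 Rice kinase domain constructs were expressed in E. coli, purified, and tested by differential scanning fluorimetry with compound added in DMSO. Each well of a 96-well plate held 19.5 μl of 2 μM kinase in 100 mM potassium phosphate pH 7.5, 150 mM NaCl, 10% glycerol and 5 × SYPRO Orange, and fluorescence was read from 25°C to 95°C at 0.05°C/s. The melting temperature shift is the mean of triplicates, taken against protein with DMSO alone after Boltzmann fitting.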

LOC_OS01G60330-cb001 = test system: LOC_OS01G60330-cb001
Method in brief: as §1

LOC_OS01G60700-cb002 = test system: LOC_OS01G60700-cb002
Method in brief: as §1

LOC_OS01G63280-cb003 = test system: LOC_OS01G63280-cb003
Method in brief: as §1

LOC_OS01G67340-cb003 = test system: LOC_OS01G67340-cb003
Method in brief: as §1

LOC_OS01G70970-cb002 = test system: LOC_OS01G70970-cb002
Method in brief: as §1

LOC_OS02G07810-cb001 = test system: LOC_OS02G07810-cb001
Method in brief: as §1

LOC_OS02G08530-cb003 = test system: LOC_OS02G08530-cb003
Method in brief: as §1

LOC_OS02G14120-cb001 = test system: LOC_OS02G14120-cb001
Method in brief: as §1

LOC_OS02G17970-cb001 = test system: LOC_OS02G17970-cb001
Method in brief: as §1

Compound | thermal shift delta Tm (LOC_OS01G57100-cb003) [°C] | thermal shift delta Tm (LOC_OS01G60330-cb001) [°C] | thermal shift delta Tm (LOC_OS01G60700-cb002) [°C] | thermal shift delta Tm (LOC_OS01G63280-cb003) [°C] | thermal shift delta Tm (LOC_OS01G67340-cb003) [°C] | thermal shift delta Tm (LOC_OS01G70970-cb002) [°C] | thermal shift delta Tm (LOC_OS02G07810-cb001) [°C] | thermal shift delta Tm (LOC_OS02G08530-cb003) [°C] | thermal shift delta Tm (LOC_OS02G14120-cb001) [°C] | thermal shift delta Tm (LOC_OS02G17970-cb001) [°C]
COCCOc1ccc2c(c1)ncn2-c1ccc2cccc(N3CCC(N)CC3)c2n1 | 1.13 | 0.82 | 0.15 | 1.35 | 2.25 | 8.53 | 0.59 | 3.85 | 11 | 0.26
COc1cc2c(N3CCN(C(=O)Nc4ccc(OC(C)C)cc4)CC3)ncnc2cc1OCCCN1CCCCC1 [Tandutinib (MLN518)] | 0.97 | 0.04 | 0.63 | 0.12 | 0.5 | -0.15 | 0.79 | 0.33 | 0.24 | -0.44
CC1(C)OCCn2c1nc1c(N3CCOCC3)nc(-c3cnc(N)nc3)nc12 | -0.05 | 5.04 | 0.81 | -0.02 | 0.53 | 1.29 | 0.49 | 1.45 | 0.72 | 0.78
Cc1cc(Nc2ncnc3ccc(-c4ccc(CNCCS(C)(=O)=O)o4)cc23)ccc1Oc1ccn2ncnc2c1 [HER2-Inhibitor-1] | 2.52 | 0.97 | 1.31 | 1.08 | 0.71 | 0.3 | 0.98 | 2.32 | 2.21 | 1.79
COc1cc(-c2cc(-c3ccc(N4CCNCC4)cc3)cnc2C)cc(OC)c1OC | -0.02 | 1.13 | 0.16 | -0.05 | 0.51 | 0.29 | 0.05 | 0.49 | 1.25 | 0.44
CC(C)(C)c1nc(-c2cccc(NS(=O)(=O)c3c(F)cccc3F)c2F)c(-c2ccnc(N)n2)s1 | 2.01 | 7.29 | 1.89 | 19.8 | 1.21 | 3.43 | 1.44 | 1.92 | 3.94 | 1.55
CCn1c(C(=O)N(C2CC2)C2CC2)cc2c3c(ncn3C)c(Nc3cc(C)n(C)n3)nc21 | 1.18 | 1.11 | 1.61 | 0.73 | 0.2 | 0.33 | 0.6 | 1.47 | 4.36 | 1.3
CCCCNc1ncc(-c2ccc(CN3CCOCC3)cn2)c(NC2CCC(O)CC2)n1 (stereo not given) | -0.33 | 8.95 | 0 | -0.12 | 1.86 | 5.72 | 0.1 | 1.9 | 5.78 | 0.44
OCCn1cc(-c2cnc3nnn(Cc4ccc5ncccc5c4)c3n2)cn1 | 0.41 | 0.74 | 0.46 | 0.3 | -0.64 | 0.28 | 0.2 | 0.45 | -0.27 | 0.49
O=C(NCc1cccc(O)c1)Nc1nc(-c2ccncc2)cs1 | 0.7 | 0.56 | 1.38 | -0.09 | 0.16 | 0.57 | 1.03 | 1.04 | 0.87 | 0.34
O=C(c1ccc(/C=C/c2n[nH]c3ccccc23)cc1)N1CCNCC1 | 1.7 | 11.6 | 0.48 | 0.98 | 4.9 | 6.89 | 0.73 | 4.1 | 7.17 | 0.42
COc1cc(OC)c(C=C2C(=O)Nc3ccccc32)c(OC)c1 | 1.44 | 0.76 | 0.97 | -0.13 | 0.36 | 0.32 | 0.32 | 0.7 | 0.94 | 0.65
Cc1nc(NC(=O)N2CCC[C@H]2C(N)=O)sc1-c1ccnc(C(C)(C)C(F)(F)F)c1 [Alpelisib (BYL719)] | 0.37 | 0.43 | 1.65 | 0.27 | 0.12 | 0.36 | 0.62 | -0.09 | 2.13 | 1.03
CCS(=O)(=O)N1CCN(c2ccc(Nc3ncc(C(N)=O)c(NC4CC4)n3)cc2)CC1 | 0.76 | 9.63 | 1.4 | 1.68 | 3.04 | 7.22 | 0.35 | 3.19 | 5.36 | 1.18
CCN(CC)CCCCNc1ncc2cc(-c3cc(OC)cc(OC)c3)c(NC(=O)NC(C)(C)C)nc2n1 | 0.87 | 0.35 | 0.92 | 0.87 | 0.05 | 0.05 | 0.72 | 0.6 | -0.08 | 0.18
Cn1cc(-c2ccc(F)c(C(F)(F)F)c2)nc1C1CCN(c2ncnc3[nH]ncc23)CC1 | 0.5 | 1.11 | 0.96 | -0.11 | 0.07 | 0.57 | 0.34 | 0.53 | 0.5 | 0.85
COc1cc2c(cc1OC)[C@@H]1C(=O)c3ccc4c(c3O[C@@H]1CO2)C=CC(C)(C)O4 [Deguelin] | 1.25 | 1.41 | 0.73 | 0.43 | 0.31 | 0.2 | 0.57 | 0.83 | 0.97 | 1.35
Oc1cc(O)cc(/C=C/c2ccc(O)c(O)c2)c1 [Piceatannol] | -0.61 | 1.29 | 1.12 | 1.07 | 0.13 | 0.59 | 1.77 | 1.3 | 0.89 | 1.38
COc1cccc(-c2cc(=O)c3ccccc3o2)c1N | -0.23 | 0.99 | 0.39 | -0.2 | -0.8 | 0.32 | 0.94 | 0.37 | -0.3 | -0.31
C[C@@H](Nc1cc(F)cc(F)c1)c1cc(C(=O)N(C)C)cc2c(=O)cc(N3CCOCC3)oc12 | 0.51 | 1.18 | 1.09 | 0.24 | 0.36 | 0.08 | 0.6 | 0.37 | 0.3 | 0.78
